Pf growth 48h: Primary qHTS for delayed death inhibitors of the malarial parasite plastid, 48 hour incubation; P. falciparum luciferase growth in erythrocytes, 48 h; Potency, µM (series often up to 28.7 µM), usual class: inhibitors; hit rate 5.9% among 310,000
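First compound was added to culture medium, then infected red cells at 0.1% parasitemia and 2% hematocrit (final). After incubation at 37 C under 5% CO2, luciferase detection reagent was dispensed and light output recorded.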
Pf growth 96h: Primary qHTS for delayed death inhibitors of the malarial parasite plastid, 96 hour incubation | Potency, µM (series often up to 28.7 µM), hits mostly inhibitors | P. falciparum luciferase reporter growth, 96 h | hit rate 6.9% among 320,000
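Erythrocytes infected with luciferase-expressing P. falciparum were dispensed at 2% hematocrit and 0.05% parasitemia (final), then incubated with compounds 96 hours at 37 C in 5% CO2. Luminescence after detection reagent addition reported growth.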
HCMV antiviral: qHTS Assay for inhibitors of the human cytomegalovirus (HCMV). activity change, negative = inhibition, % at 57.5 µM. HFF cells, HCMV-luciferase reporter, 72 h; hits give low values. hit rate 4.5% among 410,000. AID 1259415, 2018; in the data active = activity change below about -60%; inconclusive = no clear call, values can overlap the other calls; inactive = above about -39%
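Two compound doses tested in HFFs infected with HCMV-luciferase, MOI 1 PFU/cell, 72 h at 37C. Lysate luminescence read with OneGlo; data normalized against buffer-only and 10uM Salinomycin inhibitor controls.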
FBPA Giardia inh: qHTS Assay for Inhibitors of Fructose-1,6-bisphosphate Aldolase from Giardia Lamblia; purified Giardia FBPA; Potency, µM (titrated, usually from 59.6 µM), actives largely listed as inhibitors; hit rate 0.71% among 290,000; AID 2451, 2010; also: nearly all actives have a fitted effect of over 55% in size
Target sequence (A8B2U2 whole entry, looked up): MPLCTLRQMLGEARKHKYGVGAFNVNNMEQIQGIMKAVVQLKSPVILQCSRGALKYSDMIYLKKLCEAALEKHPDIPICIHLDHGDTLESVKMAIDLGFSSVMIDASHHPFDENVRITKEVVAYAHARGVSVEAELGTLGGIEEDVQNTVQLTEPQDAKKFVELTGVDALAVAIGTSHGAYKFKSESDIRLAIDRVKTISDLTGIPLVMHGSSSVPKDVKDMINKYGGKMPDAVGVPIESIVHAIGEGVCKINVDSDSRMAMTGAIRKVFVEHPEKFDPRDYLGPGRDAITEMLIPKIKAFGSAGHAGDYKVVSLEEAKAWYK
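Giardia FBPA (40 nM reagent) was preincubated 10 min at RT with compound (up to 57.5 uM final), then substrate plus GAPDH/TPI/NAD/arsenate coupling system with diaphorase/resazurin was added; resorufin fluorescence (525/598 nm) was read after 20 min.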
Sm TGR inh: qHTS Assay for the Inhibitors of Schistosoma Mansoni Peroxiredoxins | purified TGR, DTNB reduction, TNB absorbance 405 nm | Potency, µM (titrated, usually from 114 µM), hits mostly inhibitors | hit rate 3% among 360,000 | AID 485364, 2010; also: nearly all actives have a fitted effect of over 60% in size
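First, TGR (20 nM dispensed) and NADPH were mixed with compound. Second, a 15 min room-temperature incubation followed. Third, further NADPH and then DTNB were added to start the reaction. Finally, TNB absorbance was monitored kinetically.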
A number is an active result; n = inactive; u = inconclusive; x = no result shown. Rows were chosen to be rich in hits. Some 14% of all compounds tested hit in one or more screens of this group. Unless noted, calls follow the shape of the dose curve; as a rule, active = well fitted curve in the direction sought with a large enough effect; inconclusive = small, poorly fitted or top-dose-only effect, or another doubt; inactive = no such curve, though single readings can be large; an effect the other way counts as inactive or inconclusive.

SMILES | Pf growth 48h | Pf growth 96h | HCMV antiviral | FBPA Giardia inh | Sm TGR inh
CCCc1cc(=O)[nH]c(SCC(=O)c2cc(C)n(CCOC)c2C)n1 | n | n | n | n | n
COCCn1c(N2CCCC2)nc2c1c(=O)[nH]c(=O)n2C | 13µM | n | n | n | n
CCCCNC(=S)Nc1cccc2cnccc12 | n | n | n | u | u
CCOC(=O)c1ccc(NC(=O)c2nc[nH]c2C(=O)NC2CCN(C(=O)OC(C)(C)C)CC2)cc1 | 10µM | u | n | n | n
O=C(N[C@H]1CC[C@@]23CCCN2C(=O)CCC[C@H]3[C@H]1Cc1ccccc1)c1ccc(Cl)c(C(F)(F)F)c1 | x | x | n | x | x
COc1ccccc1C(=O)NCCC(=O)N1CCN(c2ccc(C(F)(F)F)cn2)CC1 | u | u | -85 | x | n
COc1cc(/C=C2\SC(=Nc3ccccc3)N(CCc3c[nH]c4ccccc34)C2=O)ccc1OC(C)C(=O)O (stereo not drawn) | 10µM | 5.2µM | n | n | n
CC1CC(C)CN(CCCn2c(=S)[nH]c3ccccc3c2=O)C1 (stereo not drawn) | x | n | n | n | n
C[C@H](CO)N1C[C@H](C)[C@@H](CN(C)C(=O)Nc2cccc(F)c2)Oc2ncc(Br)cc2C1=O | x | x | n | x | x
O=C(O)CC1CCCc2ccccc2C1O (stereo not drawn) | x | x | x | n | x
CC(=O)Nc1nnc(/C=C/c2cccc([N+](=O)[O-])c2)s1 | n | u | n | n | n
CC(C)(C)c1ccc(C(=O)Nc2c(C(=O)c3ccc(F)cc3)oc3ccccc23)cc1 | x | x | n | x | n
Cc1cc(C(C)(C)C)oc1C(=O)N(CC(=O)NC1CCCC1)Cc1ccccc1 | u | u | n | n | n
COCC(=O)N1[C@H](CO)[C@@H]2c3ccccc3N(C(=O)c3ccccc3F)C[C@@H]21 | x | x | n | x | x
CCOc1cccc(CN2CCC(n3nccc3NC(=O)c3ccc4c(c3)OCO4)CC2)c1 | u | n | n | x | n
CC1=NN=C(c2ccc(N)cc2)c2cc3c(cc2C1)OCO3 | 11.7µM | u | n | u | n
Cc1ccc(-c2c(NCCc3ccccc3)c(=O)c2=O)cc1 | u | n | n | n | n
Cc1ccc(C)c(CN2C(=O)c3ccccc3S(=O)(=O)c3ccc(C(=O)N4CCN(c5ccccn5)CC4)cc32)c1 | x | x | -71.4 | x | n
O=C(NCCN1CCCC1)c1ccc2c(c1)N(Cc1cccc(Cl)c1)C(=O)c1ccccc1S2(=O)=O | 8.3µM | n | -77 | x | n
COc1ccccc1CNC(=O)Cn1nc(C(F)(F)F)cc1C | 12µM | 15µM | n | x | n
COc1ccc(C(NC(=O)c2ccc(-c3ccccc3)cc2)c2ccccc2)cc1 (stereo not drawn) | n | u | -66.2 | x | n
OCCC1CN(Cc2ccccc2O)CCN1CCc1ccccc1 (stereo not drawn) | 9.3µM | n | n | n | n
CCOc1nc(NCCc2ccc(OC)c(OC)c2)nc(NC(C)(C)CO)n1 | u | n | n | n | n
CCCCCCCCCCOCC(O)CN (stereo not drawn) | u | 12µM | x | x | x
CC(C)=CCCC(C)CN1CCC(n2nccc2NC(=O)c2ccc3c(c2)OCO3)CC1 (stereo not drawn) | 10µM | u | n | x | n
SMILES | Pf growth 48h | Pf growth 96h | HCMV antiviral | FBPA Giardia inh | Sm TGR inh
NS(=O)(=O)c1ccc(CCNC(=O)CCS(=O)(=O)c2ccc(Br)cc2)cc1 | n | u | n | n | n
Cc1ccccc1Oc1cc(NC(=O)Cn2cnc([N+](=O)[O-])c2)cc([N+](=O)[O-])c1 | 10µM | u | n | n | n
Cc1cc(OC(C)C)nc(-c2ccccc2O)n1 | x | n | n | n | n
Cc1ccc(S(=O)(=O)NCc2ccc(C(=O)NCCCN3CCC(Cc4ccccc4)CC3)cc2)cc1 | u | u | n | n | n
COCCn1c(=O)c(-c2ccc(OC)cc2)nc2cnc(Nc3ccccc3)nc21 | x | x | x | n | x
O=C(CC1SC(=Nc2ccc(O)cc2)NC1=O)Nc1ccccc1 (stereo not drawn) | n | n | x | n | n
CCN1CCOC(=O)C1CC(=O)Nc1cc(C)cc(C)c1 (stereo not drawn) | x | x | n | x | 17.8µM
COc1ccc(CCC(=O)NCCNC(=O)CCc2ccc(OC)cc2)cc1 | n | n | n | n | n
